ChEMBL document CHEMBL1157539, “Thousands of chemical starting points for antimalarial lead identification” (Nature, 2010)
Where “and” joins values, the source holds several entries; their conditions need not be identical. Identical values can stand only once.

Key:
Assay type in all cases: functional
Plasmodium falciparum [1] = test: GSK_TCMDC: Inhibition of Plasmodium falciparum 3D7 in whole red blood cells, using parasite LDH activity as an index of growth. Test compounds present at 2uM
Plasmodium falciparum [2] = test: GSK_TCMDC: Inhibition of Plasmodium falciparum Dd2 in whole red blood cells, using parasite LDH activity as an index of growth. Test compounds present at 2uM
HepG2 = test: GSK_TCMDC: Percent inhibition of human HepG2 cell line. Test compounds present at 10uM.

Structure (SMILES) | Inhibition (Plasmodium falciparum [1]) | Inhibition (Plasmodium falciparum [2]) | Inhibition (HepG2)
Cc1[nH]c2ccccc2c1C1=CCN(CCCCC2(C)C(=O)Nc3ccccc32)CC1 (centres undefined) | 94% | 89% | 8%
Cc1c(C)c2c(c(C)c1O)CC[C@](C)(C(=O)N1CCC(CN3CCC(c4c[nH]c5ccccc45)CC3)CC1)O2 | 100% | 98% | 29%
O=C(/C=C/c1ccc(Cl)c(Cl)c1)NCC1CCC(CN2CCC(c3c[nH]c4ccccc34)CC2)CC1 (centres undefined) | 100% | 93% | 54%
Br.CCCCCCCSc1ccc(CC(C)NCC(O)c2cccc(Cl)c2)cc1 (centres undefined) | 100% | 99% | 94%
COc1cccc(O)c1CNCC(O)c1cccc(C(F)(F)F)c1 (centres undefined) | 98% | 96% | 31%
Cl.c1ccc2c(NCCCCCCNc3c4c(nc5ccccc35)CCCC4)c3c(nc2c1)CCCC3 | 100% | 51% | 90%
O=C(C=Cc1ccccc1O)N1CCC(CN2CCC(c3c[nH]c4ccccc34)CC2)CC1 | 98% | 43% | 27%
Cc1csc(NC2=NCCN2)n1.Cl | 99% | 1% | 10%
O=C(c1cc(C(=O)NCc2ccc(Cl)cc2)c(=O)n(Cc2ccc(Cl)cc2)c1)c1cc(Cl)ccc1O | 80% | 4% | 6%
Cc1[nH]c2ccccc2c1C1=CCN(CCCCCC23CCCc4cccc(c42)NC3=O)CC1 (centres undefined) | 94% | 91% | 11%
CC(C)CNCc1cccc(-c2ccccc2CN(C(=O)Nc2ccccc2)C2CCN(Cc3ccccc3)CC2)c1.O=C(O)C(F)(F)F | 100% | 68% | 36%
Cc1ccc2c(C3=CCN(CCCCC4(C)C(=O)Nc5ccccc54)CC3)c(C)[nH]c2c1 (centres undefined) | 95% | 91% | 9%
Cc1[nH]c2c(C)cc(NS(C)(=O)=O)cc2c1C1CCN(CC2CCN(C(=O)/C=C/c3ccc(Cl)c(Cl)c3)CC2)CC1 | 100% | 99% | 33%
COc1ccc(C(=O)C2CC2CN2CC=C(c3c[nH]c4cccc(Br)c34)CC2)cc1.O=C(O)C(F)(F)F (centres undefined) | 88% | 67% | 32%
O=C(NC1CCC(CN2CCC(c3c[nH]c4ccccc34)CC2)CC1)c1cn(Cc2ccccc2)c2ccccc12 (centres undefined) | 91% | 48% | 84%
O=C(/C=C/c1ccc(Cl)cc1Cl)NC1CCC(CN2CCC(c3c[nH]c4ccccc34)CC2)CC1 (centres undefined) | 100% | 79% | 37%
O=C(/C=C/c1ccc(O)cc1)NC1CCC(CN2CCC(c3c[nH]c4ccccc34)CC2)CC1 (centres undefined) | 99% | 51% | 21%
CC[C@H]1CN2CC[C@H]1C[C@H]2[C@H](O)c1cc(-c2cccc(Cl)c2)nc2ccc(OC)cc12.Cl | 98% | 99% | 16%
CC[C@H]1CN2CC[C@H]1C[C@@H]2[C@@H](O)c1cc(Cl)nc2ccc(OC)cc12 | 98% | 82% | 0%
O=C(/C=C/c1ccc(Cl)c(Cl)c1)NCCCCCN1C2CCC1CC(c1c[nH]c3ccccc13)C2 (centres undefined) | 98% | 4% | 54%

Structure (SMILES) | Inhibition (Plasmodium falciparum [1]) | Inhibition (Plasmodium falciparum [2]) | Inhibition (HepG2)
CCCCCCCc1cc(=O)c2ccccc2[nH]1 | 96% | 94% | 5%
S=C(Nc1ccccc1Cl)NC1CCC(CN2CCC(c3c[nH]c4ccccc34)CC2)CC1 (centres undefined) | 90% | 12% | 31%
O=C(/C=C/c1ccc(Cl)c(Cl)c1)NCC1CCCC(CN2CCC(c3c[nH]c4ccccc34)CC2)C1 (centres undefined) | 98% | 43% | 61%
Cl.N=c1c2c(n(Cc3ccc(Cl)cc3Cl)c3c1CCC3)CCCC2 | 94% | 73% | 0%
CCN(CC)CCN1C(=O)C(O)(c2ccccc2Cl)c2c1cc(C(N)=O)cc2C(F)(F)F.Cl (centres undefined) | 100% | 86% | 16%
CCCCCCCCNCC(O)c1ccc(Cl)c(Cl)c1.Cl (centres undefined) | 99% | 87% | 0%
CC(=O)N(Cc1cccc(-c2cccc(CNCCc3ccccc3)c2)c1)C1CCN(Cc2ccccc2)CC1.O=C(O)C(F)(F)F | 100% | 57% | 22%
CC(=O)C1(c2ccccc2)CCN(CCC2(c3ccc(Cl)c(Cl)c3)CN(C(=O)Nc3cccc(C(F)(F)F)c3)CCO2)CC1 (centres undefined) | 95% | 66% | 24%
CC1=CC(=O)[C@@H](O)[C@]2(C)[C@H]3[C@@]4(O)OC[C@@]35[C@@H](C[C@@H]12)OC(=O)C[C@H]5[C@@H](C)[C@H]4O [CHAPARRINONE] | 99% | 98% | 38%
CC[C@H]1CN2CC[C@@H]1C[C@H]2[C@H](O)c1cc(N2CCC(C)CC2)nc2ccc(OC)cc12 | 99% | 98% | 16%
CC(Cc1ccc(OC2CCCCC2)cc1)NCC(O)c1cccc(Cl)c1.Cl (centres undefined) | 99% | 99% | 66%
O=C(/C=C/c1ccc(Cl)c(Cl)c1)N1CCC(CN2CCC(c3c[nH]c4cc5c(cc34)OCO5)CC2)CC1 | 100% | 75% | 41%
O=C(C=Cc1ccc(-c2ccccc2)cc1)NC1CCC(CN2CCC(c3c[nH]c4ccccc34)CC2)CC1 (centres undefined) | 100% | 85% and 98% | 97% and 43%
COCCSc1ccc(CC(C)NCC(O)c2cccc(Cl)c2)cc1.Cl (centres undefined) | 97% | 73% | 2%
CC(Cc1ccc(OCCCCOc2ccccc2)cc1)NCCCn1ccnc1 (centres undefined) | 100% | 100% | 100%
CCCC(=O)c1c(O)c2ccccc2oc1=O | 93% | 1% | 11%
Cn1nc(C(F)(F)F)cc1-c1ccc(C(=O)NC2CCC(CN3CCC(c4c[nH]c5ccccc45)CC3)CC2)s1 (centres undefined) | 100% | 97% | 45%
COc1ccc(N(c2nc(-c3cc(Cl)ccc3Cl)cs2)C2CCNCC2)cc1.O=C(O)C(F)(F)F | 91% | 4% | 17%
CC(Cc1ccc(OCc2ccc(CCN(C)C)cc2)cc1)NCCc1cccc(Cl)c1 (centres undefined) | 100% | 78% | 42%
O=C(O)C(F)(F)F.O=C(c1cccs1)N(Cc1cccc(-c2ccc(CNC3CCCC3)cc2)c1)C1CCN(Cc2ccccc2)CC1 | 90% | 74% | 20%

Structure (SMILES) | Inhibition (Plasmodium falciparum [1]) | Inhibition (Plasmodium falciparum [2]) | Inhibition (HepG2)
CN1C(=O)[C@H](NC(=O)[C@@H](Cc2ccccc2)NC(=S)Nc2ccccc2)N=C(c2ccccc2)c2ccccc21 | 86% | 23% | 0%
O=C(NCc1ccccc1)c1nn(CCCN2CCC3(CC2)C(=O)NCN3c2ccccc2)cc1-c1ccc(Cl)c(Cl)c1 | 88% | 21% | 6%
FC(F)(F)c1ccc(NC(=S)N2CCC(CN3CCC(c4c[nH]c5ccccc45)CC3)CC2)cc1 | 100% | 45% | 35%
COc1ccc2[nH]cc(C3CCN(Cc4ccc(NC(=O)c5ccc(-c6ccccc6)cc5)cc4)CC3)c2c1 | 100% | 72% | 24%
O=C(NCc1ccc(S(=O)(=O)N2CCC(CN3CCC(c4c[nH]c5ccccc45)CC3)CC2)s1)c1ccccc1 | 92% | 21% | 32%
CC(=O)N(Cc1cccc(-c2ccc(CNCCc3ccccc3)cc2)c1)C1CCN(Cc2ccccc2)CC1.O=C(O)C(F)(F)F | 99% | 50% | 32%
CCC1(C)CC(CCNCc2ccccc2O)(c2ccc(C)cc2)CCO1 (centres undefined) | 97% | 66% | 9%
COC(=O)CN(C(=O)/C=C/c1ccc(Cl)c(Cl)c1)C1CCC(CN2CCC(c3c[nH]c4ccccc34)CC2)CC1 (centres undefined) | 100% | 69% | 31%
Br.CCOC(=O)c1ccc(CC(C)NCC(O)c2cccc(C(F)(F)F)c2)cc1 (centres undefined) | 100% | 98% | 5%
Cc1ccc(CC(C)(C)NCC(O)c2cccc(C(F)(F)F)c2)cc1.O=C(O)/C=C/C(=O)O (centres undefined) | 97% | 92% | 19%
Cc1c(C)c2c(c(C)c1O)CC[C@](C)(C(=O)NC1CCC(CN3CCC(c4c[nH]c5ccccc45)CC3)CC1)O2 (some centres undefined) | 96% and 85% | 98% and 48% | 24% and 27%
CC[C@H]1CN2CC[C@H]1C[C@H]2[C@H](O)c1cc(/C=C/c2ccccc2)nc2ccc(OC)cc12 | 99% | 99% | 16%
O=C(NC1CCC(CN2CCC(c3c[nH]c4ccccc34)CC2)CC1)c1cc(-c2ccc(F)cc2F)ccc1O (centres undefined) | 100% | 100% | 30%
CC(Cc1ccc(OCCCCOc2ccccc2)cc1)NCCCN1CCOCC1 (centres undefined) | 98% | 78% | 98%
CN(c1cc(NC(=O)c2cccs2)ccn1)C1CCN(Cc2cccc(F)c2)CC1.O=C(O)C(F)(F)F | 94% | 95% | 0%
Cc1cc(N(C)C2CCN(C)CC2)nc(Nc2ccc(Cl)cc2)n1 | 98% | 90% | 15%
Cc1c(C)c2c(c(C)c1O)CC[C@@](C)(C(=O)NC1CCC(CN3CCC(c4c[nH]c5ccccc45)CC3)CC1)O2 (some centres undefined) | 92% | 57% | 29%
COc1cccc(C2(NC[C@@H](O)[C@H](Cc3ccccc3)NC(=O)c3ccccc3)CCCCC2)c1 | 97% | 67% | 14%
